From PubChem BioAssay AID1159580 (chemical genetic matrix, 2015)
The whole screen tested about 5,500 compounds, of which about 2,000 (36%) were called active. Another 18% or so got no clear call; they are omitted. Cut-off read from the data, not from the text of the source: active = normalized growth mostly below about 0.91 (no sharp cut-off); inconclusive = no clear call, values can overlap the other calls; inactive = mostly above about 0.92. This is one part of the list.

Experiment: chemical genetic growth profiling, strain panel (AID 1159580);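 note: tested at 20 µM; growth read once vehicle control cultures reached saturation at 30 °C; 1 = growth at the plate median or of vehicle wells; lower values mean less growth of the strain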
Settings: growth OD

Measured: normalized growth

CN1CCN(CCC=C2c3ccccc3Sc3ccc(S(=O)(=O)N(C)C)cc32)CC1
inactive: S. cerevisiae deletion strains, locus YJR043C, strain POL32, stronger effect = lower value 1.01 | S. cerevisiae deletion strains, locus YJR066W, strain TOR1, stronger effect = lower value 0.922 | S. cerevisiae deletion strains, locus YKL009W, strain mrt4, stronger effect = lower value 0.971 | S. cerevisiae deletion strains, locus YKL068W, stronger effect = lower value 1.01 | S. cerevisiae deletion strains, locus YKL085W, strain MDH1 (second series), stronger effect = lower value 1 | S. cerevisiae deletion strains, locus YKL085W, strain MDH1, stronger effect = lower value 1 | S. cerevisiae deletion strains, locus YKL160W, strain elf1, stronger effect = lower value 0.97 | S. cerevisiae deletion strains, locus YKL190W, strain CNB1, stronger effect = lower value 1.02 | S. cerevisiae deletion strains, locus YKR001C, strain vps1, stronger effect = lower value 0.916 | S. cerevisiae deletion strains, locus YKR026C, strain gcn3, stronger effect = lower value 1.01 | S. cerevisiae deletion strains, locus YKR091W, strain srl3, stronger effect = lower value 1.01 | S. cerevisiae deletion strains, locus YLL001W, strain dnm1, stronger effect = lower value 0.906 | S. cerevisiae deletion strains, locus YLL026W, stronger effect = lower value 1 | S. cerevisiae deletion strains, locus YLL041C, strain sdh2, stronger effect = lower value 0.992 | S. cerevisiae deletion strains, locus YLR027C, strain aat2, stronger effect = lower value 0.982 | S. cerevisiae deletion strains, locus YLR039C, strain RIC1, stronger effect = lower value 1.27 | S. cerevisiae deletion strains, locus YLR058C, strain SHM2, stronger effect = lower value 1.01 | S. cerevisiae deletion strains, locus YLR102C, strain apc9, stronger effect = lower value 0.964 | S. cerevisiae deletion strains, locus YLR113W, strain HOG1, stronger effect = lower value 0.983 | S. cerevisiae deletion strains, locus YLR221C, strain rsa3, stronger effect = lower value 0.979 | S. cerevisiae deletion strains, locus YLR258W, strain gsy2, stronger effect = lower value 0.991 | S. cerevisiae deletion strains, locus YLR262C, strain YPT6 (second series), stronger effect = lower value 1.11 | S. cerevisiae deletion strains, locus YLR262C, strain YPT6, stronger effect = lower value 1.31 | S. cerevisiae deletion strains, locus YLR320W, strain mms22, stronger effect = lower value 0.893 | S. cerevisiae deletion strains, locus YLR330W, strain CHS5, stronger effect = lower value 1 | S. cerevisiae deletion strains, locus YLR342W, strain FKS1 (second series), stronger effect = lower value 0.99 | S. cerevisiae deletion strains, locus YLR342W, strain FKS1, stronger effect = lower value 0.954 | S. cerevisiae deletion strains, locus YLR357W, strain rsc2, stronger effect = lower value 0.983 | S. cerevisiae deletion strains, locus YLR370C, strain arc18, stronger effect = lower value 0.964 | S. cerevisiae deletion strains, locus YLR371W, strain rom2, stronger effect = lower value 0.976 | S. cerevisiae deletion strains, locus YLR384C, strain iki3, stronger effect = lower value 1.02 | S. cerevisiae deletion strains, locus YML016C, strain PPZ1, stronger effect = lower value 1 | S. cerevisiae deletion strains, locus YML120C, strain ndi1, stronger effect = lower value 0.984 | S. cerevisiae deletion strains, locus YML124C, strain tub3, stronger effect = lower value 0.988 | S. cerevisiae deletion strains, locus YMR058W, strain fet3, stronger effect = lower value 0.954 | S. cerevisiae deletion strains, locus YMR078C, strain ctf18, stronger effect = lower value 0.983 | S. cerevisiae deletion strains, locus YMR125W, strain sto1, stronger effect = lower value 1 | S. cerevisiae deletion strains, locus YMR129W, stronger effect = lower value 1.03 | S. cerevisiae deletion strains, locus YMR205C, strain PFK2, stronger effect = lower value 0.96 | S. cerevisiae deletion strains, locus YMR231W, strain pep5, stronger effect = lower value 1.02 | S. cerevisiae deletion strains, locus YMR263W, strain SAP30, stronger effect = lower value 1.02 | S. cerevisiae deletion strains, locus YMR307W, strain GAS1, stronger effect = lower value 1.07 | S. cerevisiae deletion strains, locus YNL067W, strain RPL9B, stronger effect = lower value 1.01 | S. cerevisiae deletion strains, locus YNL071W, strain lat1, stronger effect = lower value 0.978 | S. cerevisiae deletion strains, locus YNL183C, strain NPR1, stronger effect = lower value 0.946 | S. cerevisiae deletion strains, locus YNL209W, strain ssb2, stronger effect = lower value 0.972 | S. cerevisiae deletion strains, locus YNL233W, strain BNI4, stronger effect = lower value 1 | S. cerevisiae deletion strains, locus YNL248C, strain rpa49, stronger effect = lower value 0.942 | S. cerevisiae deletion strains, locus YNL250W, strain rad50, stronger effect = lower value 0.992 | S. cerevisiae deletion strains, locus YNL271C, strain bni1, stronger effect = lower value 0.986 | S. cerevisiae deletion strains, locus YNL298W, strain CLA4, stronger effect = lower value 0.977 | S. cerevisiae deletion strains, locus YNL322C, strain KRE1 (second series), stronger effect = lower value 0.996 | S. cerevisiae deletion strains, locus YNL322C, strain KRE1, stronger effect = lower value 1.01 | S. cerevisiae deletion strains, locus YNR049C, strain mso1, stronger effect = lower value 1.01 | S. cerevisiae deletion strains, locus YNR052C, strain pop2, stronger effect = lower value 0.971 | S. cerevisiae deletion strains, locus YOL006C, strain TOP1, stronger effect = lower value 0.983 | S. cerevisiae deletion strains, locus YOL012C, strain htz1 0.994 | S. cerevisiae deletion strains, locus YOL147C, strain pex11, stronger effect = lower value 0.959 | S. cerevisiae deletion strains, locus YOR001W, strain rrp6, stronger effect = lower value 0.977 | S. cerevisiae deletion strains, locus YOR061W, strain CKA2, stronger effect = lower value 1 | S. cerevisiae deletion strains, locus YOR069W, strain VPS5, stronger effect = lower value 1.01 | S. cerevisiae deletion strains, locus YOR070C, strain gyp1, stronger effect = lower value 0.991 | S. cerevisiae deletion strains, locus YOR080W, strain dia2, stronger effect = lower value 1.03 | S. cerevisiae deletion strains, locus YOR083W, strain WHI5, stronger effect = lower value 0.937 | S. cerevisiae deletion strains, locus YOR106W, strain vam3, stronger effect = lower value 1 | S. cerevisiae deletion strains, locus YOR136W, strain idh2, stronger effect = lower value 0.981 | S. cerevisiae deletion strains, locus YOR144C, strain elg1, stronger effect = lower value 0.988 | S. cerevisiae deletion strains, locus YOR184W, strain ser1, stronger effect = lower value 0.934 | S. cerevisiae deletion strains, locus YOR231W, strain MKK1, stronger effect = lower value 0.984 | S. cerevisiae deletion strains, locus YOR265W, strain rbl2, stronger effect = lower value 0.995 | S. cerevisiae deletion strains, locus YOR290C, strain snf2, stronger effect = lower value 0.913 | S. cerevisiae deletion strains, locus YOR316C, strain cot1, stronger effect = lower value 0.968 | S. cerevisiae deletion strains, locus YPL051W, strain arl3, stronger effect = lower value 0.95 | S. cerevisiae deletion strains, locus YPL078C, strain atp4, stronger effect = lower value 0.925 | S. cerevisiae deletion strains, locus YPL106C, strain sse1, stronger effect = lower value 0.947 | S. cerevisiae deletion strains, locus YPL240C, strain hsp82, stronger effect = lower value 0.999 | S. cerevisiae deletion strains, locus YPL256C, strain CLN2, stronger effect = lower value 0.965 | S. cerevisiae deletion strains, locus YPR119W, strain clb2, stronger effect = lower value 0.968 | S. cerevisiae deletion strains, locus YPR141C, strain kar3, stronger effect = lower value 1.02 | S. cerevisiae deletion strains, locus YPR163C, strain tif3, stronger effect = lower value 0.977 | S. cerevisiae deletion strains, locus YPR167C, strain met16, stronger effect = lower value 0.985 | S. cerevisiae deletion strains, strain wtn01, stronger effect = lower value 0.953 | S. cerevisiae strains, strain wild type, stronger effect = lower value 1.01
active: S. cerevisiae deletion strains, locus YLR268W, strain sec22, stronger effect = lower value 0.88 | S. cerevisiae deletion strains, locus YLR418C, strain cdc73, stronger effect = lower value 0.764 | S. cerevisiae deletion strains, locus YML032C, strain rad52, stronger effect = lower value 0.896 | S. cerevisiae deletion strains, locus YMR223W, strain ubp8, stronger effect = lower value 0.899 | S. cerevisiae deletion strains, locus YNL307C, strain MCK1, stronger effect = lower value 0.791 | S. cerevisiae deletion strains, locus YOR270C, strain vph1, stronger effect = lower value 0.763
